Screening results: PubChem BioAssay, National Center for Advancing Translational Sciences (NCATS)
A selection: hits, their analogues and other compounds. The true share with any hit is near 0.69%.
AT treatment: potential ataxia-telangiectasia treatment; F2112 A-T fibroblasts, KAP-1 phosphorylation AlphaLISA; neocarzinostatin DNA damage 30 min before lysis; Potency, µM (highest dose often 57.5 µM), usual class: activators; hit rate 0.19% among 320,000; further: nearly all actives have a fitted effect of over 45% in size
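hTERT-immortalized A-T patient fibroblasts (F2112), 500 cells/well in OPTI-MEM, 1% FBS, got compounds for 60 min, then NCS for 30 min at 37C. Lysates were then assayed for phospho-KAP-1 by AlphaLISA (anti-pKAP1 donor, anti-KAP1 acceptor beads), 6 hr at 25C.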
Integrin act MD: activates integrin-mediated alleviation for muscular dystrophy. alpha7betagal myoblasts, beta-gal FDG fluorescence, 48 h. hit rate 0.064% among 350,000. AID 624291. Potency, µM (top dose mostly 38.3 µM), actives largely listed as activators; further: nearly all actives have a fitted effect of over 60% in size
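Alpha7betagal+/- myoblasts (passage 13) were plated 16-24 hr, then exposed to compounds (1:260 dilution of DMSO stock) for 48 hours at 37C. After MPER lysis, β-galactosidase reporter activity was read as FDG fluorescence (ex 480/em 540) after 30 minutes.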
PKM2 activator: activators of human pyruvate kinase M2 | Potency, µM (titrated, usually from 57.5 µM), usual class: activators | hit rate 0.34% among 260,000 | purified PKM2, Kinase-Glo ATP luminescence, activation; response scale: 0% is enzyme alone, no compound; further: nearly all actives have a fitted effect of over 55% in size
Target sequence (P14618 whole entry, looked up): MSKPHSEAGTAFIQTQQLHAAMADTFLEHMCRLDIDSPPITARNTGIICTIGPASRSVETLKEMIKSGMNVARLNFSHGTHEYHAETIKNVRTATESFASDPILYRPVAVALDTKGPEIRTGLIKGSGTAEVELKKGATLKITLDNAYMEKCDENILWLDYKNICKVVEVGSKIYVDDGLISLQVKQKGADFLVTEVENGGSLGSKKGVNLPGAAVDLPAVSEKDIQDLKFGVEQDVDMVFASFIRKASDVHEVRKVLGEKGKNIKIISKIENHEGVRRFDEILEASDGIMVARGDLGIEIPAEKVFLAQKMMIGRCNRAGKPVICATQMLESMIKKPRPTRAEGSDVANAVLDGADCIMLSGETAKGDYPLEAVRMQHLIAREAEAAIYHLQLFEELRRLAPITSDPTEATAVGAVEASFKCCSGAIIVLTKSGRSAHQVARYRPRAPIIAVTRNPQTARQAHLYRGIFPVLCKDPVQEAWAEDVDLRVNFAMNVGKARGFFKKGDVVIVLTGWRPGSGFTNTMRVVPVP
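hPK-M2, >95% pure; 0.1 mM ADP / 0.5 mM PEP final; imidazole pH7.2 buffer w/ 7 mM MgCl2, 50 mM KCl; 1 h RT; Kinase-Glo lum. Intermediate enzyme activity for dual inhibitor/activator qHTS.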
Tb PFK inh-1: blocks T. brucei phosphofructokinase. hit rate 0.17% among 330,000. Potency, µM (titrated, usually from 57.5 µM), actives largely listed as inhibitors. T. brucei PFK, ADP-Glo luminescence. O15648; further: nearly all actives have a fitted effect of over 60% in size
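PFK 1.25 nM, F6P 0.5 mM, ATP 0.1 mM, 0.1 M TEA pH 8.0, 5 mM MgCl2, 0.01% Tween20, 0.1% BSA; 45 min RT. ADP-Glo readout. qHTS titration up to 57 uM; curves fitted, compounds curve-classed.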
IL2 activator: activators of IL-2 | IL-2 activation reporter assay, cell-based qHTS; stimulated with anti-CD3/CD4/CD28 beads; in transgenic mouse T cells | hit rate 0.065% among 360,000 | AID 652025 | activation, % (series mostly up to about 46 µM); in the data active means activation above about 50%; inconclusive means mostly about 30% to 49%
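Unstimulated transgenic mouse T cells, 750 per well, received compound and, after 60 minutes, anti-CD3/anti-CD4 bead plus anti-CD28 stimulation. EGFP and DsRed were quantified after 18 hours.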
TCR act: activators of T cell receptors; primary human leukocytes, anti-CD3, IL-2 HTRF, 48 h; Potency, µM (top dose mostly 9.22 µM), actives largely listed as activators; 330,000 tested, under 10 active; AID 504894
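Primary human leukocytes were stimulated with a-CD3 beads plus compounds for 48 hr without co-stimulation; secreted IL-2 was quantified by HTRF using a-IL-2-K (europium cryptate) and a-IL-2-d2, excited at 320nm with acceptor emission read at 665nm.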
TbPFK ATP: orthogonal confirmation of T. brucei phosphofructokinase inhibitors | shares compounds with Tb PFK inh-1 | Tb PFK enzyme, ATP depletion, Kinase-Glo Plus luminescence | Potency, µM (top dose mostly 57.5 µM) | hit rate 47% among 1,100 | AID 504636; calls by dose curve; further: nearly all actives have a fitted effect of over 60% in size
Tb PFK inh-2: validation of T. brucei phosphofructokinase inhibitors | shares compounds with Tb PFK inh-1 | AID 504637 | purified T. brucei PFK, ADP-Glo luminescence, 45 min | Potency, µM (highest dose often 57.5 µM), most hits filed as inhibitors | hit rate 41% among 1,100; further: nearly all actives have a fitted effect of over 60% in size
Numbers stand for hits. Unless noted, the call rests on the fitted dose curve; in most records, active means well fitted curve in the direction sought with a large enough effect; inconclusive means small, poorly fitted or top-dose-only effect, or another doubt; inactive means no such curve, though single readings can be large; an effect the other way counts as inactive or inconclusive.

How did O=C(Nc1cccs1)Nc1ccc(Br)cc1F do in these assays?
Integrin act MD: inactive; PKM2 activator: inactive; Tb PFK inh-1: inconclusive; IL2 activator: inactive; TCR act: inactive; TbPFK ATP: inconclusive; Tb PFK inh-2: inconclusive

How did O=C1CC(N2CCN(c3ccc(Cl)c(Cl)c3)CC2)C(=O)N1 (stereo unspecified) do in these assays?
AT treatment: inactive; Integrin act MD: inactive; PKM2 activator: inactive; Tb PFK inh-1: 6µM; IL2 activator: inactive; TCR act: inactive; TbPFK ATP: inconclusive; Tb PFK inh-2: inconclusive

Results for Nc1nnc(Cc2ccc(Cl)c(Cl)c2)s1 ?
AT treatment: inactive; Integrin act MD: inactive; PKM2 activator: inactive; Tb PFK inh-1: 19µM; IL2 activator: inactive; TCR act: inactive; TbPFK ATP: 7.6µM; Tb PFK inh-2: 19µM

What do the screens show for `Fc1ccc(NCc2cccnc2)cc1F`?
AT treatment: inactive; Integrin act MD: inactive; PKM2 activator: inactive; Tb PFK inh-1: 24µM; IL2 activator: inactive; TCR act: inactive; TbPFK ATP: 13µM; Tb PFK inh-2: 27µM

Results for Cc1ccc(S(=O)(=O)N2CCCCC2)cc1NC(=O)CN1CC=C(c2ccccc2)CC1 ?
AT treatment: inactive; Integrin act MD: inactive; PKM2 activator: inactive; Tb PFK inh-1: inactive; IL2 activator: inactive; TCR act: inactive

What do the screens show for `Cc1nc(Cl)sc1C(=O)Nc1ccc2ccccc2c1`?
AT treatment: inactive; Integrin act MD: inactive; PKM2 activator: inactive; Tb PFK inh-1: inactive; IL2 activator: inactive; TCR act: inactive

How did CC(Nc1cccc([N+](=O)[O-])c1)C(=O)Nc1ccc(S(=O)(=O)N2CCCC2)cc1 (stereo unspecified) do in these assays?
AT treatment: inactive; Integrin act MD: inactive; Tb PFK inh-1: inconclusive; IL2 activator: inactive; TCR act: inactive; TbPFK ATP: inconclusive; Tb PFK inh-2: inconclusive

Results for Cc1nn(Cc2ccc(F)cc2)c(C)c1NC(=O)c1cc2ncc(Br)cn2n1 ?
AT treatment: inactive; Integrin act MD: inactive; PKM2 activator: inactive; Tb PFK inh-1: 24µM; IL2 activator: inactive; TCR act: inactive; TbPFK ATP: 11µM; Tb PFK inh-2: 24µM

How did COC(=O)C1=C(c2cccc(C#N)c2)C[C@@H]2CC[C@H]1N2C(=O)NC1Cc2ccccc2C1 do in these assays?
AT treatment: inactive; Integrin act MD: inactive; Tb PFK inh-1: inactive; IL2 activator: inactive; TCR act: inactive

Results for Cc1ccc(S(=O)(=O)N2[C@@H](c3ccccc3F)C(C(=O)O)=CC[C@H]2c2ccc(Cl)c(Cl)c2)cc1 ?
AT treatment: inactive; Integrin act MD: inactive; Tb PFK inh-1: 26.9µM; IL2 activator: inactive; TCR act: inactive; TbPFK ATP: inactive; Tb PFK inh-2: inactive

How did CC(=O)C1C(N2CC2)CC2C3CC=C4CC(O)CCC4(C)C3CCC21C (stereo unspecified) do in these assays?
Integrin act MD: inactive; IL2 activator: inactive; TCR act: inactive

What do the screens show for `CCC1(NS(=O)(=O)c2ccc(N)cc2)C(=O)N(C)C(=O)N(C)C1=O`?
Integrin act MD: inactive; IL2 activator: inactive; TCR act: inactive

Results for FC(F)(F)c1cccc(NC2=NCCS2)c1 ?
Integrin act MD: inactive; IL2 activator: inactive

What do the screens show for `O=C1NC(=S)N(Cc2ccco2)C(=O)/C1=C\c1cccs1`?
AT treatment: inactive; PKM2 activator: inconclusive; Tb PFK inh-1: inconclusive

Results for O=C1SC(SCc2ccccc2)=N/C1=C\c1ccc(C(=O)O)cc1 ?
AT treatment: inactive; Integrin act MD: inactive; PKM2 activator: inactive; Tb PFK inh-1: inconclusive; IL2 activator: inactive; TCR act: inactive; TbPFK ATP: inactive; Tb PFK inh-2: inconclusive
